Only some compounds are listed: those with a hit (about 15% of all), similar ones and a draw of the others.
HCV inh – blocks hepatitis C virus; Huh7.5.1 HCVcc-Cre infection, luciferase reporter, 44 h; AID 651820; actives 3.4% (n = 340,000); Potency, µM (titrated, usually from 41.8 µM), inactives show at the highest dose activity change, negative = inhibition, hits mostly inhibitors; note: potency is the fitted concentration of half-maximal effect; % is set by controls: 0 for no effect and ±100 for the full control effect
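Infectious HCVcc-Cre (~0.5 moi) was added to cells just after compound, with cells seeded 4 h earlier at 1,000 per well. Luciferase activity after 44 h culture reported infection; substrate was incubated 15 min at room temperature before reading.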
Pf growth 48h – inhibits P. falciparum growth in the first generation, 48 h. P. falciparum luciferase growth in erythrocytes, 48 h. Potency, µM (series often up to 28.7 µM), inactives show at the top dose activity change, negative = inhibition, most hits filed as inhibitors. actives 5.9% (n = 310,000); note: potency is the fitted concentration of half-maximal effect; % is set by controls: 0 for no effect and ±100 for the full control effect
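Luciferase-expressing parasites in RBCs, 2% Hct / 0.1% parasitemia final; RPMI 1640 + 0.5% Albumax; 37 C, 5% CO2, one generation; luminescence read-out, lower signal = inhibition.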
Pf growth 96h – P. falciparum growth inhibition at 96 hour, primary screen for plastid delayed-death inhibitors; P. falciparum luciferase reporter growth, 96 h; Potency, µM (highest dose often 28.7 µM), inactives show top-dose activity change, negative = inhibition, actives largely listed as inhibitors; actives 6.9% (n = 320,000); AID 504834; note: potency is the fitted concentration of half-maximal effect; % is set by controls: 0 for no effect and ±100 for the full control effect
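Readout is luminescence from an integrated firefly luciferase in P. falciparum. Red cells, 2% hematocrit and 0.05% parasitemia final, were cultured with compound through two parasite generations (96 hours) at 37 C, 5% CO2.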
HCMV inh – human cytomegalovirus inhibition; HFF cells, HCMV-luciferase reporter, 72 h; hits give low values; activity change, negative = inhibition, % at 57.5 µM; actives 4.5% (n = 410,000); in the data active = activity change below about -60%; inconclusive = no clear call, values can overlap the other calls; inactive = above about -39%; note: % is set by controls: 0 for no effect and ±100 for the full control effect
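Screen run at 2 compound doses on HFFs infected with reporter HCMV, MOI 1 PFU/cell. Luciferase activity from cell lysates at 72 h post infection gave inhibition relative to buffer-only and Salinomycin wells.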
Sm TGR block – inhibitors of Schistosoma mansoni thioredoxin glutathione reductase | purified TGR, DTNB reduction, TNB absorbance 405 nm | Potency, µM (titrated, usually from 114 µM), inactives show at the highest dose activity change, negative = inhibition, actives largely listed as inhibitors | actives 3% (n = 360,000) | AID 485364; note: potency is the fitted concentration of half-maximal effect; % is set by controls: 0 for no effect and ±100 for the full control effect; nearly all actives have a fitted effect of over 60% in size
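TGR 20 nM + NADPH 100 uM (dispensed conc.), cpd preinc 15 min RT; start with NADPH (500 uM addition) then DTNB (15 mM addition). Kinetic TNB absorbance, 405 nm filter. Four-parameter Hill fit across titration.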
SARS PLpro yeast – blocks SARS-CoV papain-like protease in a yeast assay. S. cerevisiae expressing SARS-CoV PLpro, growth rescue. actives 0.19% (n = 330,000). Potency, µM (doses to about 32.9 µM), without a hit: top-dose activity, positive = growth rescue, hits mostly activators; calls by dose curve; note: potency is the fitted concentration of half-maximal effect; 0% is about no effect; nearly all actives have a fitted effect of over 55% in size
* hit, by the source's call; ? = inconclusive; nt = no result given; [ ] = dose if it differs, or a comment. Unless noted, calls come from the whole dose curve; as a rule, active = well fitted curve in the direction sought with a large enough effect; inconclusive = small, poorly fitted or top-dose-only effect, or another doubt; inactive = no such curve, though single readings can be large; an effect the other way counts as inactive or inconclusive.

SMILES	HCV inh	Pf growth 48h	Pf growth 96h	HCMV inh	Sm TGR block	SARS PLpro yeast
O=C(Nc1nnc(-c2ccco2)s1)c1ccccc1	17.7%	211.0%	154.2%	25.7	25.1µM*	-7.8%
COc1cccc(CN2CCC2(C)C(=O)Nc2cccc3cccnc23)c1OC (configuration not stated)	nt	nt	nt	-5.8	nt	nt
COCCn1c(SCc2ccccc2Cl)nc2c1c(=O)[nH]c(=O)n2C	-24.4%	-17.4%	15.0%	-34.3	-34.1%	-5.4%
CCCOc1cccc(C2C(C(=O)c3cc4ccccc4o3)=C(O)C(=O)N2c2cc(C)on2)c1 (configuration not stated)	1.4%	?	3.7µM*	-33.6	0.0%	?
O=C(CNC(=S)N(Cc1ccccc1)Cc1cccs1)NCc1ccc(F)cc1	?	?	?	-13.2	-1.9%	-5.7%
CN(c1ccccc1)S(=O)(=O)c1cccc(C(=O)NCCc2c[nH]c3ccccc23)c1	10µM*	nt	nt	-23.0	nt	nt
OC(CN(Cc1ccccc1)Cc1ccccc1)c1ccccc1 (configuration not stated)	-8.8%	nt	nt	8.4	nt	nt
CCNS(=O)(=O)c1ccc(CCC(=O)Nc2ccccc2)cc1	3.9%	-30.2%[5.75 µM]	35.0%	-11.0	2.7%	0.3%
O=c1c2sc3ccccc3c2n(Cc2ccccc2)c(=O)n1CCc1ccccc1	nt	nt	nt	21.1	9.4%	nt
CC(C)C1NC2(C(=O)c3ccccc3C2=O)C2C(=O)N(c3ccc(F)cc3)C(=O)C12 (configuration not stated)	12.2%	-19.6%	?	63.3	2µM*	-16.0%
Cc1ccc(C(=O)NNC(=O)c2n[nH]c(=O)c3ccccc23)cc1C	-2.9%	32.9%	94.7%	63.9	-19.4%	-1.0%
CCCN(CC1CC1)CC(O)c1ccccc1 (configuration not stated)	7.5%	14.7µM*	13.1µM*	nt	6.4%	-1.7%
CC1CN(C(=O)c2ccc(COc3ccc4ccccc4c3)o2)CC(C)O1 (configuration not stated)	-1.1%	42.7%	188.5%	45.4	31.6µM*	0.1%
CC(=O)/C(C#N)=C1\NC(=O)C(Cc2ccccc2)S1 (configuration not stated)	-4.8%	-0.1%	nt	-99.3*	1.8%	-1.2%
O=C(CC1SC(=O)N(c2ccccc2)C1=O)Nc1ccc(Cl)cc1 (configuration not stated)	18.5%	19.7%	36.9%	-6.6	3.98µM*	-5.8%
COc1ccc2c(c1)/C(=N/N1C(=O)c3ccccc3C1=O)C(=O)N2	nt	?	-14.3%	nt	2.3%	4.3%
COc1cc(NC(=O)COc2ccccc2[N+](=O)[O-])ccc1NC(=O)c1cccs1	?	51.9%	11.7µM*	?	nt	0.2%
Cn1nc(C(=O)NCc2ccc(F)cc2)c2c1-c1ccccc1S(=O)(=O)C2	14.1µM*	-15.3%	9.0%	-34.3	6.0%	-2.8%
CSc1nc(=NC(C)=O)ss1	-0.8%	10.4%	5.22µM*	3.3	?	-2.9%
Cc1ccc(CNC(=O)[C@H](C)[C@H]2C[C@]2(C)[C@H](NC(=O)OCc2ccccc2)c2ccccc2)o1	-10.2%[8.37 µM]	?	?	nt	31.6µM*	-8.5%
C/C(=N\NC(=O)Cc1cccn1C)c1ccco1	3.0%	18.0%	41.4%	12.4	39.8µM*	3.1%
CC1CC(=O)c2cnc(N)nc2C1 (configuration not stated)	15.8%	14.4%	?	14.1	15.7%	-7.3%
Cc1ccc(NS(=O)(=O)c2cccc(C(=O)NC3CCN(Cc4ccccc4)CC3)c2)cc1	12.6µM*	nt	nt	?	nt	nt
CC(C)CCN1C(=O)c2ccccc2C1c1nnnn1C(C)C (configuration not stated)	nt	nt	nt	-24.4	nt	nt
COc1cccc(CNC(=O)CSc2nnc(C)c3c(C)n(-c4ccccc4)nc23)c1OC	nt	nt	nt	-19.1	-4.3%	nt
SMILES	HCV inh	Pf growth 48h	Pf growth 96h	HCMV inh	Sm TGR block	SARS PLpro yeast
Clc1ccc2c(N/N=C/c3cccc(Br)c3)ccnc2c1	?	0.586µM*	0.329µM*	?	-19.5%	-30.9%
COc1cc(NC(=O)CSc2ncnc3c2cnn3Cc2ccccc2)cc(OC)c1	?	11.7µM*	nt	-1.1	1.0%	-4.3%
COc1ccc(-c2nnc(SC(C(=O)c3c[nH]c4ccccc34)c3ccccc3)n2N)cc1OC (configuration not stated)	?	8.28µM*	?	-27.5	-8.9%	10.6%
CCN(c1ccccc1)S(=O)(=O)c1ccc(Cl)c(C(=O)NC2CCN(Cc3ccccc3)CC2)c1	?	nt	nt	-70.4*	nt	nt
Cc1cc(C(=O)CCl)c(C)n1-c1c(C)n(C)n(-c2ccccc2)c1=O	8.91µM*	8.28µM*	6.57µM*	-35.0	0.0%	1.7%
CCn1c(SCC(=O)Nc2cccc(Cl)c2)nnc1-c1nonc1NC(C)=O	nt	nt	nt	-10.2	0.1%	nt
Cc1cccc(OCCCCCn2ccnc2)c1C	?	?	?	-80.8*	-24.0%	-2.8%
NCCS	0.562µM*	4.3%	8.6%	5.4	-11.2%	0.5%
O=C1N(c2cccc(Cl)c2)C(c2cccnc2)N2CCCN12 (configuration not stated)	4.8%	4.5%	13.1µM*	-7.5	1.0%	0.7%
CN(c1ccccc1)S(=O)(=O)c1cccc(C(=O)NCc2ccccc2)c1	?	?	-32.5%	-38.5	-2.5%	2.9%
COc1ccc(F)c(CN2CCCC(CO)(Cc3cccc(Cl)c3)C2)c1 (configuration not stated)	-1.1%	-1.1%	-28.7%	42.5	1.2%	-0.1%

Source: PubChem (National Center for Advancing Translational Sciences (NCATS))
